# Experimental data reported in the supplement of paper PMC13094657.
# ± gives the standard deviation of the averaged measurements.
# Columns and labels:
# [1] = tested on: MDA-MB-231; assay: cell viability relative to vehicle unstimulated control (fraction); higher = more viable cells; conditions: pre-treatment time: 18 h then 24 h IFNg/TNF
# [2] = tested on: MDA-MB-231; assay: kynurenine production, fold change vs DMSO IFNg/TNF control; higher = more kynurenine produced (less inhibition); conditions: pre-treatment time: 18 h then 24 h IFNg/TNF
# Summary of the method: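 After trichloroacetic acid and p-dimethylaminobenzaldehyde treatment, supernatants were read at 492 nm, with 0–100 μM standards. These came from MDA-MB-231 cells (7 × 10^4/well, 96-well plates) pre-treated 18 h with natural products in 0.1% DMSO and then exposed 24 h to IFNγ (1 U/ml) and TNF (6.25 ng/ml) at 37°C. Values for kynurenine production are fold changes over same-plate cytokine-stimulated vehicle wells, averaged over duplicate plates in the first screening round.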
# 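Wherever cell viability relative to vehicle unstimulated control is given: viability of the cells left after supernatant collection, read with Deep Blue dye added for 4 h, as absorbance at 570 nm minus 600 nm.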
Compound,cell viability [1],kynurenine production [2]
CC(=O)c1c[nH]c2ccccc12 [3-acetylindol] (compound dose: 10 uM),0.955 ± 0.15,1.11 ± 0.14
C=C(C)C1CC=C(C)CC1 (stereo not drawn) [(s)-(-)-limonene] (compound dose: 10 uM),0.944 ± 0.051,0.84 ± 0.099
O=C(/C=C/c1ccc(O)c(O)c1)O[C@H]1[C@H](O[C@@H]2O[C@H](CO)[C@@H](O)[C@H](O)[C@H]2O)[C@@H](O)[C@H](OCCc2ccc(O)c(O)c2)O[C@@H]1CO [Plantamajoside] (compound dose: 10 uM),,0.678 ± 0.24
C[C@@H]1C[C@@H]([C@@H](O)C(C)(C)O)O[C@H]2C[C@@]3(C)C(=C12)C[C@H](O)[C@H]1[C@@]2(C)CCC(=O)C(C)(C)[C@@H]2CC[C@@]13C [Alisol F] (compound dose: 10 uM),0.991 ± 0.032,0.848 ± 0.048
O[C@H]1[C@H]2c3cc4c(cc3CN3CCC(=C[C@@H]1O)[C@H]23)OCO4 [Lycorine chloride] (compound dose: 10 uM),0.582 ± 0.056,0.184 ± 0.072
CC[C@@H](C(=O)[C@@H](C)[C@@H](O)[C@H](C)CCc1ccc(C)c(O)c1C(=O)O)[C@H]1O[C@](CC)([C@H]2CC[C@](O)(CC)[C@H](C)O2)C[C@@H]1C [Lasalocid] (compound dose: 10 uM),0.877 ± 0.017,0.509 ± 0.022
C/C1=C\[C@H]2C(=O)[C@@H](C)C[C@]2(O)C(=O)/C(C)=C/[C@@H]2[C@H](CC1)C2(C)C [jolkinol C] (compound dose: 10 uM),1.07 ± 0.041,0.868 ± 0.087
CC1=CC(=O)[C@@H]2C[C@H]1C2(C)C [Verbenone] (compound dose: 10 uM),1.128 ± 0.0013,1.25 ± 0.13
